According to PubChem BioAssay (NCI):
The panel holds about 79,000 compounds, 15% with a hit somewhere; the sample as a whole holds those more often. No stated cut-off is given here; in the data, active means growth inhibition above about 70%; inactive means the rest.

What was measured:
[1] = NCI Yeast Anticancer Drug Screen. Data for the rad50 strain (AID 155);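 further: 0% = growth of vehicle-only cultures of the same strain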; conditions: S. cerevisiae rad50 strain growth inhibition; at 50.0 µM; hits give high values
In short: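 Readout: growth inhibition relative to vehicle-treated cultures. Compound exposure was carried out in a genetically defined yeast strain deficient in DNA damage repair.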

[2] = NCI Yeast Anticancer Drug Screen. Data for the mec2-1 strain (AID 157); conditions: S. cerevisiae mec2-1 strain, at 50.0 µM, hits give high values
In short: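 Compounds were applied to mec2-1 yeast cells. Their growth was then compared with that of vehicle-treated cultures to give growth inhibition.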

[3] = NCI Yeast Anticancer Drug Screen. Data for the sgs1 mgt1 strain (AID 161);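 further: 0% = growth of cultures given vehicle only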; conditions: S. cerevisiae sgs1 mgt1 strain, at 50.0 µM, hits give high values
In short: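 Compounds are added to genetically altered yeast, and growth is compared with cultures given vehicle alone to give percent inhibition.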

[4] = NCI Yeast Anticancer Drug Screen. Data for the cln2 rad14 strain (AID 165);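 further: 0% = growth equal to vehicle treated cultures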; conditions: S. cerevisiae cln2 rad14 strain, at 50.0 µM, hits give high values
In short: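 Strain: cln2 rad14 yeast, altered in cell cycle control and DNA damage repair. Read-out: growth inhibition vs vehicle.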

[5] = NCI Yeast Anticancer Drug Screen. Data for the bub3 strain (AID 167); conditions: S. cerevisiae bub3 mutant strain, at 50.0 µM, hits give high values
In short: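 Readout: yeast growth inhibition, expressed relative to vehicle-only wells. The test organism is a mutant strain from a panel with lesions in DNA repair or checkpoint genes.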

[6] = NCI Yeast Anticancer Drug Screen. Data for the mlh1 rad18 strain (AID 175); conditions: S. cerevisiae mlh1 rad18 strain growth inhibition; at 50.0 µM; hits give high values
In short: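 A repair-deficient yeast strain is exposed to test compound, and growth is scored relative to vehicle-treated controls.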

Measured: growth inhibition

Nc1ccc(N=Nc2ccc(OCCN(CCO)CCO)cc2)c(N)n1
inactive: [1] 23.8% | [2] -22.8% | [3] 8.8% | [4] 4.95% | [5] 21.6% | [6] 15.7%

O=S1c2ccccc2N=C(c2ccc3ccccc3c2)CC1c1ccccc1F (stereo unspecified)
inactive: [1] -1.1% | [2] -2.95% | [3] 12.3% | [4] 4.45% | [5] 2.45% | [6] 6.8%

O=C(O)CCCCCCc1ccc2ccccc2n1
inactive: [1] 16.8% | [2] 13.8% | [3] 16.5% | [4] 10% | [5] 7.05% | [6] -3.55%

CS(=O)(=O)O[C@H]1[C@H](O)c2ccccc2[C@@H]1N=[N+]=[N-]
inactive: [1] 13.5% | [2] 3.95% | [3] -2.05% | [4] -3% | [5] -10.2% | [6] -51.4%

CN(C)S(=O)(=O)C(C(N)=O)c1ccccc1 (stereo unspecified)
inactive: [1] -8.75% | [2] 10.6% | [3] 19.4% | [4] -14.9% | [5] 7.65% | [6] 10.4%

CC(=O)Nc1cccc(Cl)c1
inactive: [1] -2.25% | [2] -24.5% | [3] -0.2% | [4] -4.8% | [5] -1.45% | [6] 6.5%

O=C1c2ccccc2C(=O)N1C1CCCCC1
inactive: [1] 7.15% | [2] 35.9% | [3] 22.4% | [4] -4.25% | [5] 56.4% | [6] -16.6%

Cc1cc(NC(=O)NC(=O)c2ccccc2NC(=O)CN(C)C)ccc1Oc1ncc(Br)cn1
inactive: [1] -10.3% | [2] -28.9% | [3] 0.5% | [4] -6.2% | [5] -21% | [6] -26.7%

O=[N+]([O-])c1ccc(C(O)C(c2ccccc2)S(=O)(=O)N2CCCCC2)cc1 (stereo unspecified)
inactive: [1] 40.6% | [2] -2.75% | [3] 17.1% | [4] -31.9% | [5] -0.5% | [6] 24.9%

Nc1ccc(C(=O)N/N=C/C=C/c2ccccc2)cc1
inactive: [1] 0.6% | [2] 56.1% | [3] 16.6% | [4] -5.8% | [5] 30.4% | [6] 8.05%

O=C(Oc1ccccc1Cl)C1=C(C(=O)Oc2ccccc2Cl)CCC1
inactive: [1] 51.4% | [2] -1.2% | [3] 45.5% | [4] -1.45% | [5] 4.55% | [6] 9.75%

COC(=O)c1nc(=S)[nH]c(C(=O)OC)c1C(=O)c1ccc(C)cc1
inactive: [1] -3.7% | [2] -7.15% | [3] 5.75% | [4] -14% | [5] 10.6% | [6] 21.4%

CCN(CC)C(=O)Sc1ccc(SC(=O)N(CC)CC)cc1
inactive: [1] -5% | [2] 12.6% | [3] -2.05% | [4] -5.65% | [5] -3.3% | [6] -6.4%

CCOC(=O)C(=CNc1ccc(NC2=NCC(C)S2)cc1)C(=O)OCC (stereo unspecified)
inactive: [1] -0.05% | [2] 0.35% | [3] -20.4% | [4] -7.9% | [5] -35.8% | [6] -47%

Cc1ccc2c(c1)[nH]c(=S)n2/C=C(\c1ccccc1)S(=O)Cc1ccccc1 (stereo unspecified)
inactive: [1] -23.7% | [2] -25.6% | [3] -19.9% | [4] 0.3% | [5] -28.1% | [6] -26.2%

CCCS(CCC)=NS(=O)(=O)c1ccc(C)cc1
inactive: [1] -6.75% | [2] -0.7% | [3] 0.6% | [4] -0.8% | [5] 11.6% | [6] -9.65%

CC(O)CN1CNC(=S)NC1 (stereo unspecified)
inactive: [1] -3.8% | [2] -39.3% | [3] -3.55% | [4] 8.75% | [5] -16.2% | [6] -7.25%

O=C1C(=O)c2ccccc2C(O)=C1CCCc1ccc(S(=O)(=O)c2ccccc2)cc1
inactive: [1] 2.35% | [2] 11.8% | [3] 0.7% | [4] 55.1% | [5] 16.2% | [6] 9.2%

COc1c(O)c(O)c2c(c1O)C(=O)c1cc(C)cc(O)c1C2=O
inactive: [1] -16.3% | [2] -27% | [3] -22.7% | [4] -8.45% | [5] -30% | [6] -19.4%

CC1CCN(CCOC(=O)c2ccc(OC(C)C)cc2)C1 (stereo unspecified)
inactive: [1] 8.1% | [2] 12.6% | [3] 24.4% | [4] -10.5% | [5] 11.2% | [6] 12.1%

O=c1[nH]c(O)c(/C=N/C(=S)NCc2ccccc2)c(=O)[nH]1
inactive: [1] -41% | [2] -37.9% | [3] -26.1% | [4] 5.9% | [5] -0.55% | [6] -12.3%

Cc1ccc(S(=O)(=O)CO)cc1
inactive: [1] 0.5% | [2] -3.2% | [3] 14.3% | [4] -51.5% | [5] -27.9% | [6] 11%

Cc1ccc([N+](=O)[O-])cc1NC(=O)N(C)Cc1ccc(Cl)cc1
inactive: [1] 5.5% | [2] 24.2% | [3] -12.2% | [4] -5.35% | [5] -5.4% | [6] -8.9%

CC(C)OC(=O)Oc1ccccc1Cl
inactive: [1] -18.5% | [2] -21.1% | [3] -13.6% | [4] -6.9% | [5] -3.35% | [6] -22.4%

Cc1ccccc1S(=O)(=O)NSc1ccccc1[N+](=O)[O-]
inactive: [1] 28.2% | [2] -5.25% | [3] 33% | [4] 1.85% | [5] -12.8% | [6] 25.7%

COc1cccc(/C=C2\C(=O)N(C(=O)Cc3ccccc3)N=C2C)c1
inactive: [1] 4.3% | [2] -30.2% | [3] -34.8% | [4] -0.45% | [5] -14.8% | [6] -24.1%

Cc1cc(O)ccc1N=Nc1ccc(S(=O)(=O)O)cc1
inactive: [1] -26.8% | [2] -10.2% | [3] -10.6% | [4] 2.55% | [5] 4.55% | [6] -12.5%

CCOC(=O)/C=C(/C)c1ccccc1
inactive: [1] 12.2% | [2] 18.2% | [3] 6.9% | [4] 0.7% | [5] -2.7% | [6] 3.1%

CC1=CC[P+](Cc2ccccc2)(c2ccccc2)C1 (stereo unspecified)
inactive: [1] -25.4% | [2] 14.7% | [3] 22.2% | [4] 4.35% | [5] 8.2% | [6] 8.8%

C#CCOC(=O)[C@@H](C)c1ccc2cc(OC)ccc2c1
inactive: [1] 11.2% | [2] 4.25% | [3] 52.3% | [4] 17.4% | [5] 36.6% | [6] 43%

COc1cccc(/C=C/C(=O)c2sc(C(N)=S)nc2C)c1O
inactive: [1] 14.2% | [2] 1.7% | [3] 5.2% | [4] 25.9% | [5] -3.75% | [6] 7.6%

N#Cc1c(N)nc2c3c1NC(=O)C(C(N)=O)C3c1ccccc1O2 (stereo unspecified)
inactive: [1] 6.1% | [2] -3.15% | [3] 5.95% | [4] 2% | [5] -2.6% | [6] -22.4%

O=C(CCS(=O)(=O)CCC(=O)c1cccs1)c1cccs1
inactive: [1] 4.2% | [2] 10.3% | [3] 1.9% | [4] -4.15% | [5] -3.55% | [6] 15.6%

Cc1cc(=O)c(O)c(C)o1
inactive: [1] -1.4% | [2] -2.9% | [3] -3.4% | [4] 2.5% | [5] -0.05% | [6] -1.7%

O=C(Nc1cccc(C(=O)NCCCO)c1)/C(=C/c1ccccc1)NC(=O)c1ccccc1
inactive: [1] 0% | [2] -1.85% | [3] 1.45% | [4] 9.35% | [5] -2.4% | [6] 4.35%

CSC(=Nc1ccc(Br)cc1)NC(=O)c1cc([N+](=O)[O-])cc([N+](=O)[O-])c1
inactive: [1] -33% | [2] 3.4% | [3] 23.1% | [4] -58% | [5] 6.2% | [6] -18.8%

CN(C)C(=O)/C=C/C(=O)O (tested in a mixture with another compound)
inactive: [1] -1.25% | [2] -10.3% | [3] 6.9% | [4] 7.65% | [5] 16.8% | [6] -20.8%

COc1ccc(C2C3=C(COC3=O)OC(C)(C)Oc3cc4c(cc32)OCO4)cc1 (stereo unspecified)
inactive: [1] -3% | [2] 0.85% | [3] 13.7% | [4] 6.5% | [5] 36.1% | [6] -19.9%

C[N+](=C\c1ccccc1O)/N=C\c1ccccc1O
inactive: [1] 7.15% | [2] 2.05% | [3] 6.75% | [4] -35.6% | [5] 8.2% | [6] -1.5%

Cc1cc(Cl)ccc1N1C(=O)C(=O)C(c2nc3ccccc3s2)/C(=N\NC(=O)c2ccccc2O)C1=O (stereo unspecified)
inactive: [1] -37.9% | [2] 0.45% | [3] -9.8% | [4] 10.8% | [5] -15.2% | [6] -14.9%

CCN(CC)CC(C)C(O)(Cc1ccccc1)c1ccc(Cl)cc1 (stereo unspecified)
inactive: [1] 21.4% | [2] 17.6% | [3] 27.9% | [4] 33.5% | [5] 10.1% | [6] 17.4%
